Assay results published in publication PMC12864922, “TDP-43 directly inhibits mRNA accumulation in neurites through modulation of mRNA stability”.
Whole data set: some 9,900 sequences, median “r (bound/input frequency ratio)” near 0.7, cut for the highest 2% near 6.5. This is one part of a sample in which the highest values are shown more often than they occur.

B1: ENSMUSG00000042529.153|Kcnj12 (ssRNA)
RNA: GGGAGUUCUACAGUCCGACGAUCGCUUCGAUAUCCGCAUGCUAAUAGGAAACACCAGAGUGGGUGCUUCUUAGAAAAGGACACUCAGGAAAUUAGUAUGGGGUCUGGGUCCCACAUCCCCAGGAAGUGGGUCAGCCCCACGUCCCCCGCUGGACUCACAGCUUGAGUUGUGCCUUAGAGACUCUGGUUGUCUGGCUUCCGUCAUUUCUGGUUUUCUCAGACUUGUUUAAUCUUUCCCUACUGCCCUAAGUCCACUCAUGAAGCUCCCCAGGCCCUUCUGAGAUUGCAGAGGCUGCUUGCUCAUCUCUUGCGGUCGCACUAGUGUGGAAUUCUCGGGUGUCAAGG
B2: ENSMUSG00000058297.8|Spock2|203:207;211:224;233:244 (ssRNA)
RNA: GGGAGUUCUACAGUCCGACGAUCGCUUCGAUAUCCGCAUGCUAGGCCGAGGAGGAGGAGGGUGAGGCGGGUGAGGCAGAUGAUGGAGGCUACAUCUGGUAGAUAGCCCUCGACGGCCUCGGCAGGCCAGGGUGCCGACGGCCAGAAAGACAGGCCAGAAGAGACCUGGACAACAGCAGGCAACUUAGCAAAUGGAUCCGGAAGUCAGUGCGGAGGACCCUGGCUCCAGUGGGGGAGGACUGGGGACACACGCUACACACAUACACACAUAUGAGAACACACACAUACAUGUGAGAUGUGAGUGCUCUUGCGGUCGCACUAGUGUGGAAUUCUCGGGUGUCAAGG
B3: ENSMUSG00000058297.1|Spock2 (ssRNA)
RNA: GGGAGUUCUACAGUCCGACGAUCGCUUCGAUAUCCGCAUGCUAGGAGGAUGAGGAAGAAAAGGAGACAGAAGAGGCAGGGGAGGAGGCCGAGGAGGAGGAGGGUGAGGCGGGUGAGGCAGAUGAUGGAGGCUACAUCUGGUAGAUAGCCCUCGACGGCCUCGGCAGGCCAGGGUGCCGACGGCCAGAAAGACAGGCCAGAAGAGACCUGGACAACAGCAGGCAACUUAGCAAAUGGAUCCGGAAGUCAGUGCGGAGGACCCUGGCUCCAGUGGGGGAGGACUGGGGAGUGUGGCUUGUGUGUACUCUUGCGGUCGCACUAGUGUGGAAUUCUCGGGUGUCAAGG
B4: ENSMUSG00000058297.10|Spock2 (ssRNA)
RNA: GGGAGUUCUACAGUCCGACGAUCGCUUCGAUAUCCGCAUGCUAGGAGGGUGAGGCGGGUGAGGCAGAUGAUGGAGGCUACAUCUGGUAGAUAGCCCUCGACGGCCUCGGCAGGCCAGGGUGCCGACGGCCAGAAAGACAGGCCAGAAGAGACCUGGACAACAGCAGGCAACUUAGCAAAUGGAUCCGGAAGUCAGUGCGGAGGACCCUGGCUCCAGUGGGGGAGGACUGGGGAGUGUGGCUUGUGUGUAUGUGUGAUAUGAGAUGUGUGUGUAUGAUGUGAGAUGUGAGUGUGUGAUGUGAGACUCUUGCGGUCGCACUAGUGUGGAAUUCUCGGGUGUCAAGG
B5: ENSMUSG00000058297.4|Spock2 (ssRNA)
RNA: GGGAGUUCUACAGUCCGACGAUCGCUUCGAUAUCCGCAUGCUAGGAGACAGAAGAGGCAGGGGAGGAGGCCGAGGAGGAGGAGGGUGAGGCGGGUGAGGCAGAUGAUGGAGGCUACAUCUGGUAGAUAGCCCUCGACGGCCUCGGCAGGCCAGGGUGCCGACGGCCAGAAAGACAGGCCAGAAGAGACCUGGACAACAGCAGGCAACUUAGCAAAUGGAUCCGGAAGUCAGUGCGGAGGACCCUGGCUCCAGUGGGGGAGGACUGGGGAGUGUGGCUUGUGUGUAUGUGUGAUAUGAGAUGUGCUCUUGCGGUCGCACUAGUGUGGAAUUCUCGGGUGUCAAGG
B6: ENSMUSG00000058297.7|Spock2 (ssRNA)
RNA: GGGAGUUCUACAGUCCGACGAUCGCUUCGAUAUCCGCAUGCUAGGAGGAGGCCGAGGAGGAGGAGGGUGAGGCGGGUGAGGCAGAUGAUGGAGGCUACAUCUGGUAGAUAGCCCUCGACGGCCUCGGCAGGCCAGGGUGCCGACGGCCAGAAAGACAGGCCAGAAGAGACCUGGACAACAGCAGGCAACUUAGCAAAUGGAUCCGGAAGUCAGUGCGGAGGACCCUGGCUCCAGUGGGGGAGGACUGGGGAGUGUGGCUUGUGUGUAUGUGUGAUAUGAGAUGUGUGUGUAUGAUGUGAGAUGCUCUUGCGGUCGCACUAGUGUGGAAUUCUCGGGUGUCAAGG
B7: ENSMUSG00000058297.6|Spock2 (ssRNA)
RNA: GGGAGUUCUACAGUCCGACGAUCGCUUCGAUAUCCGCAUGCUAGGCAGGGGAGGAGGCCGAGGAGGAGGAGGGUGAGGCGGGUGAGGCAGAUGAUGGAGGCUACAUCUGGUAGAUAGCCCUCGACGGCCUCGGCAGGCCAGGGUGCCGACGGCCAGAAAGACAGGCCAGAAGAGACCUGGACAACAGCAGGCAACUUAGCAAAUGGAUCCGGAAGUCAGUGCGGAGGACCCUGGCUCCAGUGGGGGAGGACUGGGGAGUGUGGCUUGUGUGUAUGUGUGAUAUGAGAUGUGUGUGUAUGAUGUCUCUUGCGGUCGCACUAGUGUGGAAUUCUCGGGUGUCAAGG
B8: ENSMUSG00000058297.8|Spock2 (ssRNA)
RNA: GGGAGUUCUACAGUCCGACGAUCGCUUCGAUAUCCGCAUGCUAGGCCGAGGAGGAGGAGGGUGAGGCGGGUGAGGCAGAUGAUGGAGGCUACAUCUGGUAGAUAGCCCUCGACGGCCUCGGCAGGCCAGGGUGCCGACGGCCAGAAAGACAGGCCAGAAGAGACCUGGACAACAGCAGGCAACUUAGCAAAUGGAUCCGGAAGUCAGUGCGGAGGACCCUGGCUCCAGUGGGGGAGGACUGGGGAGUGUGGCUUGUGUGUAUGUGUGAUAUGAGAUGUGUGUGUAUGAUGUGAGAUGUGAGUGCUCUUGCGGUCGCACUAGUGUGGAAUUCUCGGGUGUCAAGG
B9: ENSMUSG00000058297.9|Spock2 (ssRNA)
RNA: GGGAGUUCUACAGUCCGACGAUCGCUUCGAUAUCCGCAUGCUAGGAGGAGGAGGGUGAGGCGGGUGAGGCAGAUGAUGGAGGCUACAUCUGGUAGAUAGCCCUCGACGGCCUCGGCAGGCCAGGGUGCCGACGGCCAGAAAGACAGGCCAGAAGAGACCUGGACAACAGCAGGCAACUUAGCAAAUGGAUCCGGAAGUCAGUGCGGAGGACCCUGGCUCCAGUGGGGGAGGACUGGGGAGUGUGGCUUGUGUGUAUGUGUGAUAUGAGAUGUGUGUGUAUGAUGUGAGAUGUGAGUGUGUGAUCUCUUGCGGUCGCACUAGUGUGGAAUUCUCGGGUGUCAAGG
B10: ENSMUSG00000058297.9|Spock2|197:201;205:218;227:238;252:258 (ssRNA)
RNA: GGGAGUUCUACAGUCCGACGAUCGCUUCGAUAUCCGCAUGCUAGGAGGAGGAGGGUGAGGCGGGUGAGGCAGAUGAUGGAGGCUACAUCUGGUAGAUAGCCCUCGACGGCCUCGGCAGGCCAGGGUGCCGACGGCCAGAAAGACAGGCCAGAAGAGACCUGGACAACAGCAGGCAACUUAGCAAAUGGAUCCGGAAGUCAGUGCGGAGGACCCUGGCUCCAGUGGGGGAGGACUGGGGACACACGCUACACACAUACACACAUAUGAGAACACACACAUACAUGUGAGAUGUGACACACACAUCUCUUGCGGUCGCACUAGUGUGGAAUUCUCGGGUGUCAAGG
B11: ENSMUSG00000031028.199|Tub (ssRNA)
RNA: GGGAGUUCUACAGUCCGACGAUCGCUUCGAUAUCCGCAUGCUAACCUGCUAGGGUCUAUUCUGCAUGUCCUUUCUCUUCCCAGUUCCAGAGAUGAAACCCCUCCGAGUUAAUGUAUAAGGUUGGAAACCUUUCAGUAGGGAAUCAGGCAGUUCCCUGUUGAAAGUUGUCUGAGUUUUUGCACACCAUUCUGAUCUGAUGUGGCCUGUGCCUGGCUCCUCUAUGAGGACUUCGAGCUGUGCACAGACCUUAGCAGGACCACUGCACACUUUGUGUCUGUGUGACAGGCAGCCCAAGGGUUCUGGCUCUUGCGGUCGCACUAGUGUGGAAUUCUCGGGUGUCAAGG
B12: ENSMUSG00000090935.60|Synj2bp (ssRNA)
RNA: GGGAGUUCUACAGUCCGACGAUCGCUUCGAUAUCCGCAUGCUAAUUACCUGCACCUGGAUAUGGGACAGUAGGCUUUUACACUGUUCUUGUGAAUAGGUUUGUAAGCUUCAAAGUCUGCUUUACUUUAUCUUCUGUUAUGAUUGCCUUUGUCAGCAUAGGCAGGAGUCCUUUAGGAUUUCUGCCUAUCAGUAAAAGAAGUAUGUAACCCAAGUUCUACCUUCAGUGGAUUAAAGUUUCAUUAAGUGAAAAUGGAAAGAAAGUAGAAUUACUUGGUAAGAGGCCAAAUGAGGAUACAGAGGCUGCUCUUGCGGUCGCACUAGUGUGGAAUUCUCGGGUGUCAAGG
B13: ENSMUSG00000042529.476|Kcnj12 (ssRNA)
RNA: GGGAGUUCUACAGUCCGACGAUCGCUUCGAUAUCCGCAUGCUAAGAUGUAGGCAACAAGACUAGACCACAUUAAAUGCAUUUUGAUCUCUUUGAAUGCUACUGUGUUGAGAUGUGCGUCUCACUGGCCUCUGCCUGCCUCUCCCGCCUGCGGAGCACUUACACUUCCUGGGGCCCCUGCAGCUGGACCAUGUACAGGGCUCCCUGGGGCUUGUCCUCAGGGGCAGAGAAGGACAUGGUGGCAGCAGCACUGAGAACAGGAGCAUGGCCUCUCUCAGACCCCAGGGCAGUCAUUCAGUCUUUUCCUCUUGCGGUCGCACUAGUGUGGAAUUCUCGGGUGUCAAGG

molecular target: TDP-43 (Homo sapiens, UniProt Q13148 1-414); test: RNA Bind-n-Seq with designed 260-mer pool; 25 mM Tris-HCl, 150 mM KCl, 3 mM MgCl2, BSA (printed 500 mg/mL), 20 units/mL SUPERase IN; pH not stated; 500 nM RNA pool, 1 h, 4 C; TDP-43 5, 50, 500 nM; high values mean tight binding; conditions: protein: recombinant; tags: SBP (GST cleaved off with PreScission; pGEX-GST-SBP)
Procedure, shortened: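 Duplicate measurements used two independent batches of recombinant SBP-tagged TDP-43, which was captured on streptavidin beads at 5, 50 or 500 nM. The beads were incubated with 500 nM of an in vitro-transcribed 260-nt 3′ UTR oligo pool for 1 h at 4 °C in 25 mM Tris-HCl, 150 mM KCl, 3 mM MgCl2, BSA and SUPERase IN. After washing, biotin elution, reverse transcription, PCR amplification and sequencing, binding was expressed as R: each oligo's normalized read abundance in the bound sample over its abundance in input.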

Chain of TDP-43 (Q13148 whole entry): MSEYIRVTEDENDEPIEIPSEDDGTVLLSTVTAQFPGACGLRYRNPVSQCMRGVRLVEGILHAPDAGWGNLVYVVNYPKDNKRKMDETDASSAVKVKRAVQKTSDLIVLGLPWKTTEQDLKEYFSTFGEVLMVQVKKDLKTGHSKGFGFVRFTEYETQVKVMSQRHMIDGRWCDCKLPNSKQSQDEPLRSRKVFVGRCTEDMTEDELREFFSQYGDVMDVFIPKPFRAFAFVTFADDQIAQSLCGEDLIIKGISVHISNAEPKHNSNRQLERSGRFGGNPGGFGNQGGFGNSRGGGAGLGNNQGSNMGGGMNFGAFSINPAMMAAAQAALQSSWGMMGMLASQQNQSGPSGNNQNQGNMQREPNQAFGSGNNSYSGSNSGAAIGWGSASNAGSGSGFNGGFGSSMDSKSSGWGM

Binder	binding signal
B1	0.587 R (bound/input frequency ratio)
B2	2.32 R (bound/input frequency ratio)
B3	3.54 R (bound/input frequency ratio)
B4	6.91 R (bound/input frequency ratio)
B5	6.81 R (bound/input frequency ratio)
B6	5.88 R (bound/input frequency ratio)
B7	4.92 R (bound/input frequency ratio)
B8	6.51 R (bound/input frequency ratio)
B9	5.99 R (bound/input frequency ratio)
B10	2.81 R (bound/input frequency ratio)
B11	1.55 R (bound/input frequency ratio)
B12	0.778 R (bound/input frequency ratio)
B13	0.564 R (bound/input frequency ratio)
